Data reported in PubChem BioAssay.
Active and inactive are the calls of the source.

Legend:
[1] = system: Plasmodium falciparum Sir2 (PF13_0152, Sir2A); test: Plasmodium falciparum Sir2A binding compounds – biochemical, small-molecule microarray, 635 nm fluorescence, primary screen (AID 1098); details: fluorescence 635 nm, higher = more signal;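 also: score merges spot fluorescence intensity with its signal-to-noise ratio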
[2] = probe aDKK1 binding to arrayed compounds – biochemical, biotinylated probe, 635/667 nm fluorescence, primary screen (AID 1099); details: small-molecule microarray, higher = more signal;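 also: score merges 667nm spot fluorescence with signal to noise across triplicate slides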
[3] = probe aCHRDL2 binding to arrayed compounds – biochemical, biotinylated probe, 635/667 nm fluorescence, primary screen (AID 1100); details: small-molecule microarray, higher = more signal
[4] = change in splice reporter luminescence, either direction, cell-based, HEK293, spliceosome inhibition project, primary screen (AID 1101); details: HEK293 splicing luciferase reporter, 24 h, higher = more signal, called active from +8 up or from −8 down;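 also: HEK293 cells carrying a splicing-competent luciferase reporter gene; test concentration not given here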
[5] = biological target: Fibroblast growth factor 10 (Homo sapiens) (UniProt O15520); test: compounds binding fibroblast growth factor 10 – biochemical, small-molecule microarray, 635 nm fluorescence, primary screen (AID 1102); details: FGF10 binding, fluorescence 635 nm, higher = more signal
[6] = system: glycogen synthase kinase-3 (GSK3A per assay name; protocol says GSK3B); test: compounds binding glycogen synthase kinase-3 – biochemical, small-molecule microarray, 635 nm fluorescence, GSK3A, primary screen (AID 1103); details: fluorescence 635 nm, higher = more signal; also: the record names both GSK3A and GSK3B
[7] = biological target: Epidermal growth factor receptor (Homo sapiens) (UniProt P00533); test: compounds binding epidermal growth factor receptor – biochemical, small-molecule microarray, 635 nm fluorescence, primary screen (AID 1104); details: EGFR binding, higher = more signal;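 also: score merges 667 nm emission intensity with spot signal to noise over triplicate slides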
[8] = biological target: Follistatin-related protein 3 (Homo sapiens) (UniProt O95633); test: compounds binding follistatin-related protein 3 – biochemical, small-molecule microarray, 635 nm fluorescence, primary screen (AID 1105); details: FSTL3 binding, higher = more signal;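 also: score merges emission near 667 nm and signal to noise per printed spot across three slides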
[9] = biological target: Dickkopf-related protein 1 (Homo sapiens) (UniProt O94907); test: small molecules binding DKK1 protein – biochemical, small-molecule microarray, 635 nm fluorescence scan, primary screen (AID 1106); details: higher = more signal;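 also: score merges emission near 667 nm with signal to noise over three replicate slides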
[10] = system: Inhibin beta A chain (activin A); test: small molecules binding activin A – biochemical, small-molecule microarray, 635 nm fluorescence scan, primary screen (AID 1107); details: INHBA, higher = more signal;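 also: mouse activin A protein probed at 4.33 µg/mL on printed slides; score merges bound-protein fluorescence near 667 nm with spot signal-to-noise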
[11] = system: Human papillomavirus type 1a protein E7 (residues 44-93); test: small molecules binding HPV E7 44-93 – biochemical, small-molecule microarray, residues 44-93, 635 nm fluorescence, primary screen (AID 1108); details: fluorescence 635 nm, higher = more signal;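 also: E7 fragment applied at 1 µg/mL in TBST for 1 h at 4 C; score combines spot fluorescence with its signal to noise ratio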
[12] = hepatitis C replication reporter changes, two-sided – Huh7 cells, luciferase reporter, HCV replication inhibitor project, primary screen (AID 1109); details: Huh7 HCV replicon luciferase reporter, 48 h; higher = more signal;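 also: huh7 hepatoma cells harbouring a luciferase neomycin HCV replicon reporter; luciferase luminescence as measure of HCV replicon replication; test concentration not given here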
[13] = biological target: Left-right determination factor 2 (Homo sapiens) (UniProt O00292); test: small molecules binding LEFTY2 protein – biochemical, small-molecule microarray, 635 nm fluorescence scan, primary screen (AID 1110); details: higher = more signal
[14] = biological target: Calmodulin-1 (Homo sapiens) (UniProt P0DP23); test: small molecules binding calmodulin-1 with EGTA – biochemical, small-molecule microarray, Cy5-labelled CALM1, profiling panel (AID 1111); details: Cy5-CALM1 binding fluorescence, higher = more signal;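 also: labelled calmodulin applied in Tris saline Tween buffer holding calcium plus EGTA and DTT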
[15] = biological target: Calmodulin-1 (Homo sapiens) (UniProt P0DP23); test: small molecules binding Ca-loaded calmodulin-1 – biochemical, small-molecule microarray, Cy5-labelled CALM1, plus calcium, artefact control for SMM control-protein annotation, profiling panel (AID 1112); details: Cy5-CALM1 binding fluorescence, higher = more signal;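 also: score merges spot fluorescence with signal to noise from triplicate slides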
[16] = probe aWnt5a binding to arrayed compounds – biochemical, biotinylated probe, 635/667 nm fluorescence, primary screen (AID 1113); details: small-molecule microarray, higher = more signal;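 also: score merges 667 nm fluorescence intensity with signal-to-noise per printed feature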
[17] = probe aShh binding to arrayed compounds – biochemical, biotinylated probe, 635/667 nm fluorescence, primary screen (AID 1114); details: small-molecule microarray, higher = more signal;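 also: probe is biotin-labelled aShh protein from a stem cell growth factor screen; measures binding of labelled protein to compounds printed on the slide; score merges feature fluorescence at 667 nm with signal-to-noise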
[18] = probe aNog binding to arrayed compounds – biochemical, biotinylated probe, 635/667 nm fluorescence, primary screen (AID 1115); details: small-molecule microarray, higher = more signal;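 also: probe is biotinylated aNog protein used at 0.15 µg/mL for 1 h at 4 C; z-score combines 667 nm fluorescence of each spot with its signal to noise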
[19] = biological target: Torsin-1A-interacting protein 1 (Homo sapiens) (UniProt Q5JTV8); test: compound microarray binding of lysate hLAP1 – cell lysate, small-molecule microarray, COS7 lysate, 635/667 nm fluorescence, primary screen (AID 1116); details: 635 nm fluorescence, higher = more signal
[20] = biological target: Alpha-bungarotoxin (Bungarus multicinctus) (UniProt P60615); test: compounds binding labelled alpha-BTX control protein – biochemical, small-molecule microarray, Alexa647 label, 635/667 nm fluorescence, artefact control for SMM control protein annotation, profiling panel (AID 1117); details: alpha-BTX-A647 binding fluorescence, higher = more signal
Chain of Alpha-bungarotoxin (Bungarus multicinctus) (P60615 whole entry, looked up): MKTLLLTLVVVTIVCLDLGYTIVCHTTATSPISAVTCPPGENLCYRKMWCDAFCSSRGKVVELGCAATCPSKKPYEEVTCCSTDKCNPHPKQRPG

Chain of Follistatin-related protein 3 (Homo sapiens) (O95633 whole entry, looked up): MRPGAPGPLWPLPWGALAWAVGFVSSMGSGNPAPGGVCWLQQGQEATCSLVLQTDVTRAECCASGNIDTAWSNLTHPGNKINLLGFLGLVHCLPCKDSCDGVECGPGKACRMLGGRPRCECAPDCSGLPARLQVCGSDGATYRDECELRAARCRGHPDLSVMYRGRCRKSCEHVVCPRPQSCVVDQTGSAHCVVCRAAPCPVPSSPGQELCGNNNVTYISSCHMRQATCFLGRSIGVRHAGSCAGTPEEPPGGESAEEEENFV
Chain of Left-right determination factor 2 (Homo sapiens) (O00292 whole entry, looked up): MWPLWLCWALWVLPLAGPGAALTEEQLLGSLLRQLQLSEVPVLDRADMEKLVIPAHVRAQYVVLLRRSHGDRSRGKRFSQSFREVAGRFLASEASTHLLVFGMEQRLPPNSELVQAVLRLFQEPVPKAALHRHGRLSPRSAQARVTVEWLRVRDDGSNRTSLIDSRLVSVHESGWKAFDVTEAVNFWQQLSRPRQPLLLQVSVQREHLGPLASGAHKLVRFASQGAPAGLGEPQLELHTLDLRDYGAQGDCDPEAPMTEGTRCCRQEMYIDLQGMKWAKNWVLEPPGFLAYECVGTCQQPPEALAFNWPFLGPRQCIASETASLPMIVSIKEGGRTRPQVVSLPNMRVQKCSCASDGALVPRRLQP
Chain of Fibroblast growth factor 10 (Homo sapiens) (O15520 whole entry, looked up): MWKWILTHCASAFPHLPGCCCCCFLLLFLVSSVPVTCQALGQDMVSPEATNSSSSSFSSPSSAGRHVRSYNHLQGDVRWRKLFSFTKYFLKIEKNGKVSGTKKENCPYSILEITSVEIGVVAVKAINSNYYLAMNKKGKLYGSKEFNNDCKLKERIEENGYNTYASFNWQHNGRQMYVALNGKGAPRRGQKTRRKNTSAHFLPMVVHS
Chain of Epidermal growth factor receptor (Homo sapiens) (P00533 whole entry, looked up): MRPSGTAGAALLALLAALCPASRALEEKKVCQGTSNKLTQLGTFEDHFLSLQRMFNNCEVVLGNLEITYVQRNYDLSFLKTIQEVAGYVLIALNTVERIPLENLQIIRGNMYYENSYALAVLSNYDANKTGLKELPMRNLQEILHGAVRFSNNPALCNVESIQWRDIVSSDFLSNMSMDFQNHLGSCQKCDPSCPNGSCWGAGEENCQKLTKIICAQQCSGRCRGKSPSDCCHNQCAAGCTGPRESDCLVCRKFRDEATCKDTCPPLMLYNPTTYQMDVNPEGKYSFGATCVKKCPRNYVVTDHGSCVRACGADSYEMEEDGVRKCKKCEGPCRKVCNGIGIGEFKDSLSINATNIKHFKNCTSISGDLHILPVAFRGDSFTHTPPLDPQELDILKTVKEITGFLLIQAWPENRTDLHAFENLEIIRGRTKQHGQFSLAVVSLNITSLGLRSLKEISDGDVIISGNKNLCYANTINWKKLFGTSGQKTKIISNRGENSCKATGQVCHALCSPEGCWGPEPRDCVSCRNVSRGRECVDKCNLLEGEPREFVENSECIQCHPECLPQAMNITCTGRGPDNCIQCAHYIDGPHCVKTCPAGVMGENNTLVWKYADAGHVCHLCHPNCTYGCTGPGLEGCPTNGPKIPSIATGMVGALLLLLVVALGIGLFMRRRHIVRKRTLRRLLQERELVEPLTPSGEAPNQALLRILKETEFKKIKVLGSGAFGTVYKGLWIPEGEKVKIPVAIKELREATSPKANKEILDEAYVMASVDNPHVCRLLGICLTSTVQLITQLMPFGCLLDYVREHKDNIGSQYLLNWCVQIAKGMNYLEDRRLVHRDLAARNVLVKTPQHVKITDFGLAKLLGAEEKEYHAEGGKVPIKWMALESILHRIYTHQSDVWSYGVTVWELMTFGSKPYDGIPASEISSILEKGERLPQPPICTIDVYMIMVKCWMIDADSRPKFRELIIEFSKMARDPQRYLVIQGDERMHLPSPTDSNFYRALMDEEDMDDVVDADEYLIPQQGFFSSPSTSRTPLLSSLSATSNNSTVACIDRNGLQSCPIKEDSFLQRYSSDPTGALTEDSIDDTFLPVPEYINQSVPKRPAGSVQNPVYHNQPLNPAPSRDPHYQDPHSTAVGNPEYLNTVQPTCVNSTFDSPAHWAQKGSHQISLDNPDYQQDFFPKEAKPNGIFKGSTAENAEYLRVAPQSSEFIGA
Chain of Torsin-1A-interacting protein 1 (Homo sapiens) (Q5JTV8 whole entry, looked up): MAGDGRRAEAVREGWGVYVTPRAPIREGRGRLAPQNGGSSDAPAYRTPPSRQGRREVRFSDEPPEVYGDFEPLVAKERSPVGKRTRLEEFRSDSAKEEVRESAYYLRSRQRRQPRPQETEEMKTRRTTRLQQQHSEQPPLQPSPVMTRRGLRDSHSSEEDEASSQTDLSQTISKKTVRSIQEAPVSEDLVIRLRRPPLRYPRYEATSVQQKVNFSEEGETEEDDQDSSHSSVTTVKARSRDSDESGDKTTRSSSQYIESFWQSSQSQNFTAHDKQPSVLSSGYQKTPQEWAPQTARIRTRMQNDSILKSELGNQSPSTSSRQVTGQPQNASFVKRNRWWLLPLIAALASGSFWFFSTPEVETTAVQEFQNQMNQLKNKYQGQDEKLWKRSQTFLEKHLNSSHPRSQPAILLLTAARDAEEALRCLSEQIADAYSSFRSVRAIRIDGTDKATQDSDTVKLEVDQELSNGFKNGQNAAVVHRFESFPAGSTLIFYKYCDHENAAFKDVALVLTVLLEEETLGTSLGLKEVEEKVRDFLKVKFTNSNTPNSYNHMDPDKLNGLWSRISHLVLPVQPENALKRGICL
Chain of Dickkopf-related protein 1 (Homo sapiens) (O94907 whole entry, looked up): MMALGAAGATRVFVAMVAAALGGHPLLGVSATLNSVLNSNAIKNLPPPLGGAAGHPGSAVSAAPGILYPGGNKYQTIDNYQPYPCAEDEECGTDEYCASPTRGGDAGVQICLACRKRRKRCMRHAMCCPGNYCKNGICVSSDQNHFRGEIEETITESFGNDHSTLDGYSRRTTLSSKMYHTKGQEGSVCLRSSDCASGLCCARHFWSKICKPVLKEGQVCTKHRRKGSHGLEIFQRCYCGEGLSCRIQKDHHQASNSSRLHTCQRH

Row | SMILES | composite z-score [1] | composite z-score [2] | composite z-score [3] | z-score [4] | composite z-score [5] | composite z-score [6] | composite z-score [7] | composite z-score [8] | composite z-score [9] | composite z-score [10] | composite z-score [11] | z-score [12] | composite z-score [13] | composite z-score [14] | composite z-score [15] | composite z-score [16] | composite z-score [17] | composite z-score [18] | composite z-score [19] | composite z-score [20]
1 | CC(C)C[C@@H]1NC(=O)[C@@H]2C[C@H](C(=O)NCCCCN(C)C)[C@H](c3cccc(OCCO)c3)N2C1=O | 1.66 | -0.224 | 0.0176 | -0.464 (inactive) | -0.272 | -1.24 | -0.0053 | -0.135 | 0.212 | 0.266 | 0.314 | -0.138 | -0.113 | 0.0053 | -0.0276 | -0.221 | -0.138 | -0.313 | -0.249 | -0.555
2 | CCOC(=O)C[C@H]1[C@H](OC(=O)c2ccccc2-c2ccccc2)[C@@H](NC(=O)c2ccc(-c3ccccc3)cc2)c2cc(OCCCO)ccc2N1C(=O)c1ccc2ccccc2n1 | 0.533 | -0.293 | -0.0904 | 0.224 (inactive) | 0.948 | 0.749 | 0.247 | 0.749 | 0.204 | 0.392 | 0.521 | -1.24 | 0.465 | 0.105 | -0.09 | -0.0445 | -0.0035 | 0.233 | -0.0823 | 1.86
3 | CCC[C@@H]1C[C@@]1(CCC)[C@@H](NC(=O)OCc1ccccc1)c1ccc(-c2ccccc2)cc1 | -1.27 | -0.163 | 0.565 | -3.43 (inactive) | -0.933 | -1.74 | -1.1 | -0.644 | -0.496 | 1.47 | -0.44 | -1.5 | -0.484 | 0.233 | 1.1 | -0.0026 | 1.42 | -0.304 | -0.143 | -0.899
4 | C=CCC(OC(C)=O)[C@@H]1[C@@H](N(Cc2ccc(-c3cccc(C(F)(F)F)c3)o2)C(=O)c2ccc(-c3ccccc3)cc2)c2cc(OCCCO)ccc2N1C(=O)c1ccc2ccccc2n1 (stereo not given in full) | -0.219 | 0.148 | 0.202 | 0.39 (inactive) | 0.129 | -0.587 | -0.049 | 0.472 | -0.0126 | 1.28 | -0.252 | 0.177 | -0.122 | -0.227 | 0.623 | 0.0437 | 0.112 | -0.139 | -0.2 | -0.386
5 | CCCC[C@@H](O)C1=C(COc2ccccc2)C[C@H]2C(=O)N(C)C(=O)[C@H]2[C@H]1CO | 0.119 | -0.423 | -0.575 | -1.3 (inactive) | -0.0816 | -0.0425 | -0.333 | -0.0008 | -0.0034 | 0.799 | -1.05 | -0.408 | -0.164 | -0.756 | -0.527 | -0.195 | -0.2 | -0.519 | -1 | -0.149
6 | [N-]=[N+]=NCc1ccccc1[C@H]1OC(c2ccc(OCCCO)cc2)=N[C@@]1(CCS(=O)(=O)c1ccccc1)C(=O)N1CCCCC1 | 1.15 | 1.05 | 1.42 | -0.33 (inactive) | 0.644 | 1.28 | 0.169 | 0.909 | -0.202 | 1.57 | -0.695 | -1.11 | 0.651 | 2.25 | 0.735 | 0.16 | 0.385 | 1.15 | 1.22 | 2.96
7 | CCCCC(=C=CC[C@@H](O)c1ccccc1OCCO)C[C@@H](O)COCc1ccccc1 | 1.15 | -0.126 | 0.142 | -0.705 (inactive) | 0.114 | -0.158 | -1.14 | -0.126 | -0.498 | 0.596 | 0.0941 | -1.45 | -0.608 | -0.275 | -0.0639 | 0.384 | -0.237 | -0.124 | 0.694 | 1.02
8 | C=C(/C(=C/C[C@H](OC(C)=O)c1ccccc1OCCO)c1cc(C(=O)OC)ccc1OC)C(C)C | 1.64 | -0.15 | -0.192 | -0.736 (inactive) | 0.634 | -0.122 | -0.167 | 0.0218 | -0.0716 | 0.721 | 0.83 | -1.74 | 0.0218 | -0.227 | -0.578 | -0.096 | 0.0469 | -0.0244 | 0.612 | -0.0802
9 | COCCOC(=O)N1C(=O)[C@@]2(c3cc(C#Cc4ccc(OC)cc4)ccc31)[C@H](c1ccccc1OCCO)N1[C@H](c3ccccc3)[C@H](c3ccccc3)OC(=O)[C@H]1[C@@H]2C(=O)N1CCCCCCC1 | 1.2 | 2.8 | 1.79 | -1.38 (inactive) | 1.29 | 1.34 | 1.49 | 1.61 | 2.12 | 1.91 | 1.03 | -1.36 | 1.17 | 2.84 | 1.6 | 1.26 | 2.59 | 3.38 | 5.26 | 1.8
10 | Cc1ccccc1C(O)C1C=CC2C(=O)N(C)C(=O)C2N1N(c1ccccc1)c1ccccc1 (stereo not given) | -0.167 | 0.858 | 0.11 | 0.595 (inactive) | 0.362 | -0.401 | 0.304 | 0.0459 | 0.119 | 1.33 | -1.19 | -0.247 | -0.0024 | -0.945 | -0.454 | 0.0737 | 0.0582 | 0.387 | 0.0266 | 0.305
11 | [N-]=[N+]=Nc1ccccc1[C@@H]1OC(c2ccc(OCCCO)cc2)=N[C@]1(Cc1ccccc1)C(=O)NCC(O)CO (stereo not given in full) | 1.08 | 1.33 | 1.4 | -1.37 (inactive) | 0.915 | -0.216 | -0.433 | 0.18 | -0.647 | 1.09 | 0.883 | -1.34 | -0.879 | 2.21 | 1.18 | 0.0189 | 0.4 | -0.4 | 2.95 | 2.56
12 | COc1ccccc1CN1C(=O)c2ccccc2[C@](Cc2ccccc2I)(C(=O)NCC(F)(F)F)[C@@H]1c1ccc(CO)cc1 | 1.31 | 0.984 | 0.854 | 0.377 (inactive) | 0.7 | 1.29 | -0.24 | 1.1 | -0.532 | 0.513 | 0.905 | -1.16 | -0.201 | 2.03 | 0.731 | 0.0559 | -0.106 | 0.0286 | 1.42 | 1.36
13 | CC[C@H]1C2=C3C(CC[C@H]4C(OCc5ccc(F)cc5C(F)(F)F)OC[C@](C)([C@@H]34)N(C(=O)OC(C)(C)C)C2)C(COC)C1COC (stereo not given in full) | -0.0539 | 0.222 | 0.475 | 0.477 (inactive) | -0.0147 | -0.652 | -0.52 | 0.269 | -0.384 | 0.561 | 0.732 | -0.25 | -0.696 | 0.914 | 0.771 | 0.0768 | -0.214 | 1.33 | -0.0575 | 0.0915
14 | CC1CC/C=C\[C@H]2OC34C=CCN(C(C)C)C(=O)[C@H]3N(CCCCCCO)C(=O)[C@@H]4C2C(=O)O1 (stereo not given in full) | 0.733 | -0.242 | 0.417 | -0.935 (inactive) | -1.16 | -1.22 | -0.755 | -0.931 | -1.24 | 0.25 | -1.9 | -0.729 | -0.83 | -0.295 | 0.571 | -0.15 | -0.117 | 0.0595 | -0.673 | -0.706
15 | CC(C)N1C(=O)c2ccccc2[C@@H](C(=O)NC2CC2)[C@@H]1c1ccc(CO)cc1 | 0.869 | -0.18 | -0.194 | 0.381 (inactive) | -0.114 | 0.621 | -0.0202 | 0.552 | 0.37 | 1.13 | -0.142 | 0.0045 | 0.415 | 1.01 | 0.343 | -0.0236 | -0.282 | -0.288 | 0.997 | 0.654
16 | COC(=O)c1c2oc(c1C(=O)OC)C(=O)N(C)Cc1cn(nn1)C[C@H](Cc1ccccc1)NC(=O)N[C@H](CO)CC2 | -0.595 | -0.349 | -0.264 | 0.322 (inactive) | -0.591 | -0.94 | -0.694 | -0.269 | -0.316 | -0.0248 | -1.07 | -1.18 | -0.683 | -0.633 | -0.197 | -0.246 | -0.154 | -0.299 | -0.641 | -0.277
17 | Cc1cc(C)c(C(O)C2C=CC3C(=O)N(c4ccccc4)C(=O)C3N2Nc2ccc(C(C)C)cc2)c(C)c1 (stereo not given) | 0.68 | 1.19 | 1.08 | -0.00156 (inactive) | 0.978 | 1.25 | -0.0206 | 0.818 | -0.0403 | 0.202 | -0.9 | 0.437 | 0.229 | 2.15 | 1.37 | 0.0792 | 0.664 | 1.21 | 1.27 | 2.85
